Our source for the activity, negative = inhibition values is PubChem BioAssay (NCATS).

Inconclusive results are not listed. The source made the active and inactive calls. The call rests on the fitted dose curve; in most records, active means well fitted inhibition curve with a large enough effect; inconclusive means small, poorly fitted or top-dose-only effect; inactive means flat fitted curve, though single readings scatter.

Chain of Lysine-specific demethylase 5B (Homo sapiens) (Q9UGL1 whole entry, looked up): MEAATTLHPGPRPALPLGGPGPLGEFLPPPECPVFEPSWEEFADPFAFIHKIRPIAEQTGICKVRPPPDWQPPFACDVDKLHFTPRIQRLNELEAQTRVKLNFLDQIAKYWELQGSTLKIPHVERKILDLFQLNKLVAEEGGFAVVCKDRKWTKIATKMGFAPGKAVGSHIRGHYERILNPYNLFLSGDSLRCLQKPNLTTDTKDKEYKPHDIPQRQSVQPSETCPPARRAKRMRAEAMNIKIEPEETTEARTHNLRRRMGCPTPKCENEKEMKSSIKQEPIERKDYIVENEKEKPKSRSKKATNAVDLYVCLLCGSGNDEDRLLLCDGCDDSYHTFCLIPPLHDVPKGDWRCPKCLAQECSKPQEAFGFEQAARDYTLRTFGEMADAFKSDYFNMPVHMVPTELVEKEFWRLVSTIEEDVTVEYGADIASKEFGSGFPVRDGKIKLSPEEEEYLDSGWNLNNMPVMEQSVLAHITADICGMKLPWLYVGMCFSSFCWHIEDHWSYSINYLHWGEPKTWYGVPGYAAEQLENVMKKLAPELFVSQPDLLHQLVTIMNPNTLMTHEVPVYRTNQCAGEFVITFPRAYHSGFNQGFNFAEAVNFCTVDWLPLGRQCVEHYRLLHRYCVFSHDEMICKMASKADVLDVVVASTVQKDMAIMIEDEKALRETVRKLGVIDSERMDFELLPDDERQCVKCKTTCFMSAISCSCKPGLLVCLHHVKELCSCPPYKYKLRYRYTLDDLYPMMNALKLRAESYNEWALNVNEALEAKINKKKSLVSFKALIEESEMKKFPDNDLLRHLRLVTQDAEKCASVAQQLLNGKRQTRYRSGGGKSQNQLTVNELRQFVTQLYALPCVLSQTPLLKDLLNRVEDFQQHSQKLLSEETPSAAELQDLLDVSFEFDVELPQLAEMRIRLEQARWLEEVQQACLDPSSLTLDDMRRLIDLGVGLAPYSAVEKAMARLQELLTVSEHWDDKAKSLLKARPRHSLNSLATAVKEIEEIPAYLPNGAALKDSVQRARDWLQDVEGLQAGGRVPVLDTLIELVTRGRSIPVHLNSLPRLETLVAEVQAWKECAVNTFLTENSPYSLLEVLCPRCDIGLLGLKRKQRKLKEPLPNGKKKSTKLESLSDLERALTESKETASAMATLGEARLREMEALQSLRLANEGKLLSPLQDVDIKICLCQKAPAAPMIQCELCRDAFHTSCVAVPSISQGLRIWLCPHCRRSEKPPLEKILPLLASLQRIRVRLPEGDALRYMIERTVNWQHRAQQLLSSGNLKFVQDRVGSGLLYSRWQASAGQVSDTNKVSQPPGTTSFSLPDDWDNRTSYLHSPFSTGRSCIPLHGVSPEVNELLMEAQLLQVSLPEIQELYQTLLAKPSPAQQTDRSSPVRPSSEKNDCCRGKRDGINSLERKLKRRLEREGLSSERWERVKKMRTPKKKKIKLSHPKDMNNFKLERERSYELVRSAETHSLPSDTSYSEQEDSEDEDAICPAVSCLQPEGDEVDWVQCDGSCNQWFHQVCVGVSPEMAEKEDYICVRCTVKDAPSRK

The target of the assay is Lysine-specific demethylase 5B (Homo sapiens) (UniProt Q9UGL1). Briefly: Optimization screen for KDM5B Histone Demethylases FDH coupled qHTS against the LOPAC library (AID 1347166). Further: 0% is about no effect. The conditions noted are these: KDM5B demethylation, FDH-coupled NADH fluorescence (FDH is formaldehyde dehydrogenase); at 57.5 µM (top of the series). The essentials:
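KDM5BDeltaAP (200nM final) in 50mM HEPES pH 7.5, 0.01% Tween-20 was preincubated with compound for 10 min at room temperature. A substrate mix of 12.5uM H3K4Me3, 25uM a-ketoglutarate, ascorbate, Fe2+, NAD+ and formaldehyde dehydrogenase was then added. NADH fluorescence (340/450 nm) was read initially and after 30 min.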
Regarding `Oc1ccc(Cn2cc[nH]c2=S)cc1`, the activity, negative = inhibition was -15.9% (inactive).
Turning to `COc1ccc(CCn2nnnc2C2(c3ccc(C)cc3)CC2)cc1`, the activity, negative = inhibition was -4.62% (inactive).
With `CN(CC[C@@H](Oc1ccc(C(F)(F)F)cc1)c1ccccc1)CC(=O)O` the figure was -7.4% (inactive); with `Nc1ncnc2c1nc(Sc1ccc(Cl)cc1)n2[C@H]1OC2COP(=O)(O)O[C@@H]2C1O` (some centres not stated), -0.0945% (inactive).
With `NC(Cc1cccc(-c2ccccc2CP(=O)(O)O)c1)C(=O)O` (configuration not stated), the activity, negative = inhibition is -9.93% (inactive).
The figure for `Oc1ccc(/C=C/c2ccc(/C=C/c3ccc(O)cc3)c(Br)c2)cc1` is 662% (inactive).
The figure for `NC1(C(=O)O)CC1` is -7.89% (inactive); for `COC(=O)C(C)(N)Cc1ccc(O)cc1` (configuration not stated) it is -17.5% (inactive).
Consider `CC(C)[C@@H]1CC[C@@H](C)C[C@@H]1P(=O)(c1ccccc1)c1ccccc1`, for which the activity, negative = inhibition is -4.33% (inactive).
The figure for `COc1ccc(-c2ccc(N)[n+](CCCC(=O)O)n2)cc1` is -3.69% (inactive); for `CC1=C(C(=O)O)N2C(=O)[C@@H](NC(=O)C(N)C3=CCC=CC3)[C@H]2SC1` (some centres not stated) it is -22.8% (inactive); for `COc1ccc2c(c1)c(CC(=O)O)c(C)n2Cc1ccc(Cl)cc1` it is -5.89% (inactive).
The figure for `CCCCS(=N)(=O)CC[C@H](N)C(=O)O` (some centres not stated) is -2.9% (inactive); for `N=C(N)c1ccc(N)cc1` it is -6.1% (inactive); for `CC(N)(Cc1ccc(O)cc1)C(=O)O` (configuration not stated) it is 1.49% (inactive).
Consider `Nc1ccc(N2C(=O)c3ccccc3C2=O)c(Cl)c1`, for which the activity, negative = inhibition was -4.03% (inactive).
With `C[C@H]1CC2C3CCC4=CC(=O)C=C[C@]4(C)[C@@]3(Cl)[C@@H](O)C[C@]2(C)[C@@]1(O)C(=O)CO` (some centres not stated) the figure was -1.11% (inactive).
